According to PubChem BioAssay:
Activity calls are given as the source filed them.

Legend:
[1] = anti-His antibody binders, primary screen, artefact control for SMM control protein annotation, biochemical, small-molecule microarray, 635 nm fluorescence (AID 1128); details: anti-His Alexa647 antibody binding, higher = more signal;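 note: score merges feature fluorescence with signal-to-noise for each printed compound spot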
[2] = system: Human papillomavirus type 1a E7 protein (residues 1-88); experiment: HPV1a E7 small-molecule binders, primary screen, biochemical, small-molecule microarray, residues 1-88, 635 nm (AID 1129); details: small-molecule microarray binding, fluorescence 635 nm; higher = more signal
[3] = molecular target: Focal adhesion kinase 1 (Homo sapiens) (UniProt Q05397); experiment: small-molecule microarray binders of FAK, primary screen, biochemical, 635/667 nm fluorescence, BSA, DTT (AID 1130); details: PTK2 binding, 635 nm fluorescence, higher = more signal;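 note: composite of spot emission at 667 nm and signal to noise over triplicate slides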
Sequence of Focal adhesion kinase 1 (Homo sapiens) (Q05397 whole entry, looked up): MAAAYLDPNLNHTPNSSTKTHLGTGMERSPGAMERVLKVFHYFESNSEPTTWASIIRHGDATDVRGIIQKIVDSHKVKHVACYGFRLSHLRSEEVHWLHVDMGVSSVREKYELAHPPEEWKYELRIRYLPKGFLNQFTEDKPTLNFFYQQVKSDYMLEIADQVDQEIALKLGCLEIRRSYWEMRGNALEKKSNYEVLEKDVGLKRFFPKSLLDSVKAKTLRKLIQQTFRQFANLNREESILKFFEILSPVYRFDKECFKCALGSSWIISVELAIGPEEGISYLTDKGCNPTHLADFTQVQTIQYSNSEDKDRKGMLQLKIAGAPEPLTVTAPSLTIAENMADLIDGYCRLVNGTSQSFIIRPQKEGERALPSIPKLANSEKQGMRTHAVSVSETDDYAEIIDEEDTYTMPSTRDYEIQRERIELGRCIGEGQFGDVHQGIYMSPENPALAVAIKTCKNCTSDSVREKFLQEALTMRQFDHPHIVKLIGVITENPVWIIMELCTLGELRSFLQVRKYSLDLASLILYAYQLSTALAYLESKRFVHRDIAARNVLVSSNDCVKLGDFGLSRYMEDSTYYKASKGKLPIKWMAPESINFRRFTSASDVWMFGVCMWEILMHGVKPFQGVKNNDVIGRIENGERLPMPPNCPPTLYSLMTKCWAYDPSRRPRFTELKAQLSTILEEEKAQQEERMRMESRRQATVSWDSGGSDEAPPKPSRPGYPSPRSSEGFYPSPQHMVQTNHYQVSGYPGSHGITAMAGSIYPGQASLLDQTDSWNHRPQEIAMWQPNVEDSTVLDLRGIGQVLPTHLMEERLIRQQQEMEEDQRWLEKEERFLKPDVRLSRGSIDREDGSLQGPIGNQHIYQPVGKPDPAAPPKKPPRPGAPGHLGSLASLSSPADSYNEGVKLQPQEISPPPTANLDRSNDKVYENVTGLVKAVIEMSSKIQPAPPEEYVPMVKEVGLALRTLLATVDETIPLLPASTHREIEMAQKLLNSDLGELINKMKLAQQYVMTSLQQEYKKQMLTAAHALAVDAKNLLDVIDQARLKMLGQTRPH

[4] = system: Fibrinogen (Alexa647-labelled); experiment: fibrinogen binders on compound microarrays, profiling panel, artefact control for SMM control-protein annotation, biochemical, small-molecule microarray, 635/667 nm fluorescence (AID 1131); details: fibrinogen-A647 binding fluorescence, higher = more signal;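 note: z-score merges 667 nm fluorescence with per-spot signal-to-noise over triplicate slides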
[5] = molecular target: Follistatin (Homo sapiens) (UniProt P19883); experiment: follistatin binders on small-molecule microarrays, primary screen, biochemical, small-molecule microarray, 635/667 nm fluorescence (AID 1132); details: FST binding, 635 nm fluorescence, higher = more signal
Sequence of Follistatin (Homo sapiens) (P19883 whole entry, looked up): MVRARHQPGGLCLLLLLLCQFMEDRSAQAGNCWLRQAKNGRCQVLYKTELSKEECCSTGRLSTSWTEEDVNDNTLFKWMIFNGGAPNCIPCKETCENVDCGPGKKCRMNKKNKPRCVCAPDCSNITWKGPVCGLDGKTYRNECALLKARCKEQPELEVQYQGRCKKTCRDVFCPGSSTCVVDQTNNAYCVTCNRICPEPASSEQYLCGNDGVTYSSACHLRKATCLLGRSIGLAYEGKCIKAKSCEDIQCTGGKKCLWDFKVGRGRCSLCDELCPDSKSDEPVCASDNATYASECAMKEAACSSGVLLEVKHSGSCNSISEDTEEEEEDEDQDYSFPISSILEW

[6] = molecular target: Fibroblast growth factor 2 (Homo sapiens) (UniProt P09038); experiment: FGF2 binders on small-molecule microarrays, primary screen, biochemical, small-molecule microarray, 635/667 nm fluorescence (AID 1133); details: small-molecule microarray binding, FGF2, fluorescence 635/667; higher = more signal
Sequence of Fibroblast growth factor 2 (Homo sapiens) (P09038 whole entry, looked up): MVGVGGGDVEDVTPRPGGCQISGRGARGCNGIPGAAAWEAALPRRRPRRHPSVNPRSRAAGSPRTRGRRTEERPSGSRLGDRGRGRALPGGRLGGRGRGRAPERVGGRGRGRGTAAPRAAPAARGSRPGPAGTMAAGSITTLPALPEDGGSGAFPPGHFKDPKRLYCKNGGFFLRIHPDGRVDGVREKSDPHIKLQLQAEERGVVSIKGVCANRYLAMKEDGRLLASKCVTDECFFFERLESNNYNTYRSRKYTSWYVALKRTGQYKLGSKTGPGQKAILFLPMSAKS

[7] = mitochondrial membrane potential change in A549 cells, profiling panel, cell-based, JC-1 fluorescence, basal, 24 h, 100 nL (AID 1138); details: higher = more signal;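 note: A549 lung adenocarcinoma cells under basal conditions with no added stimulus; test concentration not given here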
[8] = system: Lefty1; experiment: Lefty1 binders on small-molecule microarrays, primary screen, biochemical, small-molecule microarray, 635/667 nm fluorescence (AID 1139); details: small-molecule microarray binding, fluorescence 635/667; higher = more signal
[9] = system: wheat germ agglutinin (Triticum aestivum), Alexa647-labelled; experiment: wheat germ agglutinin binders on compound microarrays, profiling panel, artefact control for SMM control-protein annotation, biochemical, small-molecule microarray, 635/667 nm fluorescence (AID 1140); details: WGA-A647 binding, 635 nm fluorescence, higher = more signal;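 note: score merges 667 nm feature emission with signal to noise over triplicate slides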
[10] = molecular target: Luciferin 4-monooxygenase (Photinus pyralis) (UniProt P08659); experiment: firefly luciferase enzyme inhibitors, primary screen, biochemical, luminescence, purified enzyme, 2006 set (AID 1141); details: SteadyGlo luminescence, 30 min, higher = more signal, called active from +8 up or from −8 down;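 note: cell-free assay with purified firefly luciferase at 100 ng per well in PBS; test concentration not given here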
Sequence of Luciferin 4-monooxygenase (Photinus pyralis) (P08659 whole entry, looked up): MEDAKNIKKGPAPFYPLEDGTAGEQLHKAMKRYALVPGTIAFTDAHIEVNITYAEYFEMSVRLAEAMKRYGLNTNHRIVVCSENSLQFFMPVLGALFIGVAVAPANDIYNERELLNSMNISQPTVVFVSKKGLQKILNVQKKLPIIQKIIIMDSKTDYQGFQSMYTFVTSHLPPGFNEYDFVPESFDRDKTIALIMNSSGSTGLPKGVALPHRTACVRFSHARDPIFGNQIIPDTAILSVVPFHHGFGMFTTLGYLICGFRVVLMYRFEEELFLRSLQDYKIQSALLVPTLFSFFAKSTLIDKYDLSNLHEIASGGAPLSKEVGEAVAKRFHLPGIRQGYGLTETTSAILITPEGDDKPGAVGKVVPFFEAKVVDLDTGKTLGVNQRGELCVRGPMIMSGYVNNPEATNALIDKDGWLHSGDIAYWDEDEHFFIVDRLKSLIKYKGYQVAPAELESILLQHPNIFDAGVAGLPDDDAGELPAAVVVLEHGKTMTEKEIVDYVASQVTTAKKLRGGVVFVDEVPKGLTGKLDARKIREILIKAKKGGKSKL

Row | SMILES | composite z-score [1] | composite z-score [2] | composite z-score [3] | composite z-score [4] | composite z-score [5] | composite z-score [6] | z-score [7] | composite z-score [8] | composite z-score [9] | z-score [10]
1 | CC(C)CON=C1C[C@@H](O)[C@@H](O)[C@@H]2[C@@H]3C(=O)N(C[C@@H]4CCCO4)C(=O)[C@@H]3CC[C@@H]12 | 0.0488 | -0.0845 | 0.348 | 0.222 | -0.341 | -0.0796 | 0.221 | -0.399 | 0.561 | 0.141 (inactive)
2 | COc1ccc(O[C@H]2C=C[C@@H](c3ccccc3)O[C@@H]2COC(=O)CCC(C)=NOC[C@@H](O)[C@H]2O[C@@H]3OC(C)(C)O[C@@H]3[C@H]2O)cc1 | 0.977 | 0.835 | 0.179 | 0.536 | 0.697 | 0.439 | -0.206 | 0.334 | -0.13 | 0.302 (inactive)
3 | CON=C[C@@H](NS(=O)(=O)c1ccc(C)cc1)[C@H](C)C=CCC(=O)OC | 0.4 | -1.15 | 0.438 | -0.717 | 0.718 | 0.747 | 0.764 | 0.585 | -0.35 | -0.42 (inactive)
4 | C#CCCCON=C1C[C@@H](O)[C@@H](O)[C@@H]2[C@@H]3C(=O)N(CC)C(=O)[C@@H]3CC[C@@H]12 | 0.399 | 0.63 | -0.229 | 0.0609 | 0.759 | 0.672 | -0.39 | 0.289 | -0.0002 | 0.194 (inactive)
5 | C=CC[C@@H]1C=C[C@H](ON=C(C)CCN2CCc3nc(-c4ccccc4)c(-c4ccccc4)cc3C2)[C@@H](CO)O1 | 0.133 | 0.876 | -0.372 | 0.727 | 0.787 | 0.362 | 2.3 | 0.736 | 0.169 | -0.118 (inactive)
6 | CO[C@H]1COC(=O)[C@@H](Cc2ccccc2)NC(=O)[C@@H](C)COC(=O)CCC[C@@H]1C | 4.12 | -0.666 | 0.0469 | -0.179 | 0.2 | 0.241 | -0.946 | 0.534 | -0.29 | 0.643 (inactive)
7 | COC(=O)[C@H](C)NC(=O)CCC1CC(OC(=O)NCc2ccc3c(c2)OCO3)CC2(CCCC(COC(=O)NCC(c3ccccc3)c3ccccc3)O2)O1 (stereo not given in full) | 1.31 | 1.22 | 0.136 | 0.925 | 0.986 | 0.903 | -1.35 | 1.25 | 0.31 | 0.834 (inactive)
8 | CCCCC#C[C@@H]1C=C[C@H](Oc2ccc(C(=O)OC)cc2)[C@@H](COC(=O)OCC)O1 | 0.516 | 0.459 | -0.0377 | 0.531 | 0.974 | 0.585 | -0.896 | 0.309 | 0.276 | -3.64 (inactive)
9 | CO[C@@H]1COC(=O)[C@H](CCSC)NC(=O)CC=C[C@@H](C)COC(=O)CCC[C@H]1C | -0.252 | -1.17 | -0.798 | -2.26 | 1.44 | 1.97 | 0.803 | 1.84 | -0.65 | 1.05 (inactive)
10 | CCC=CCCC(OC(=O)c1ccc(Br)cc1)C1=CCCCC1=O (stereo not given) | 0.164 | 1.17 | 0.408 | -0.997 | 1.11 | 0.584 | -0.158 | 0.876 | 0.485 | 0.0771 (inactive)
11 | COc1ccc(C#C[C@@H]2C=C[C@H](OC(C)=O)[C@@H](COC(C)=O)O2)cc1 | 1.01 | 0.282 | 0.0919 | 0.0177 | 0.567 | 0.183 | 0.0859 | 0.649 | 0.217 | -1.06 (inactive)
12 | O=C(NN=C1C[C@@H](O)[C@@H](O)[C@@H]2[C@@H]3C(=O)N(C4CCCCC4)C(=O)[C@@H]3CC[C@@H]12)OCc1ccccc1 | 0.0161 | 0.139 | 0.0639 | 0.294 | 0.0434 | 0.243 | 0.163 | -0.0104 | -0.132 | -0.427 (inactive)
13 | COC(=O)[C@@H]1CC[C@H](C)[C@@H](c2ccc(C)cc2)N1C(=O)c1ccc(C=NO[C@@H]2O[C@H](COC(C)=O)[C@@H](OC(C)=O)[C@H](OC(C)=O)[C@H]2OC(C)=O)cc1 | 2.08 | 0.68 | -0.169 | 0.926 | 0.551 | 0.336 | 0.0992 | 1.06 | 0.347 | 0.945 (inactive)
14 | O=C1CCCC=C1C(CCc1ccccc1)OC(=O)c1ccc(Br)cc1 (stereo not given) | 0.0508 | -0.757 | -0.0417 | -0.612 | 0.0148 | 0.0039 | -0.65 | 0.167 | -0.254 | 0.063 (inactive)
15 | COC(=O)[C@@H]1CC[C@H](C)[C@@H](c2ccc(C)cc2)N1C(=O)c1ccc(C=NOC[C@@H](C)[C@H](OCc2ccccc2)C(C)C)cc1 | 0.336 | 0.673 | 0.936 | 0.857 | 0.915 | 0.698 | 1.26 | 0.799 | 0.37 | -1.46 (inactive)
16 | CC[C@@H](c1ccccc1)n1c(=O)n2n(c1=O)[C@H]1[C@H](O)[C@@H]3O[C@@H]3C(=NOC[C@@H](O)COCc3ccco3)[C@H]1CC2 | -0.74 | -0.629 | 0.587 | -1.9 | 0.361 | 0.167 | -0.0823 | 0.389 | 0.534 | -0.47 (inactive)
17 | CCOC(=O)NN=C1C[C@@H](O)[C@@H](O)[C@@H]2[C@@H]3C(=O)N(c4cccc(Oc5ccccc5)c4)C(=O)[C@@H]3CC[C@H]12 | 0.141 | 0.34 | 0.0494 | 0.641 | 0.519 | 0.374 | 0.471 | 0.365 | 0.01 | -0.219 (inactive)
18 | COC(=O)[C@H](C)NC(=O)CCC1CC(OC(=O)NCc2cccc3ccccc23)CC2(CCCC(COC(=O)NCC(c3ccccc3)c3ccccc3)O2)O1 (stereo not given in full) | 1.04 | 1.15 | 0.713 | 0.665 | 0.376 | 0.227 | 1.17 | 0.554 | 0.661 | 1.22 (inactive)
19 | CC(C)(C)N1C(=O)[C@H]2[C@H]3[C@H](O)[C@H](O)CC(=NOCc4ccccc4)[C@H]3CC[C@H]2C1=O | 0.102 | 0.0128 | -0.103 | 0.451 | -0.829 | -0.34 | -0.316 | -0.484 | 0.877 | 0.109 (inactive)
20 | CC(C)=NOC[C@@H](C)[C@H](OCc1ccccc1)C(C)C | 0.164 | -1.56 | -0.15 | -0.22 | -0.476 | -0.229 | -0.375 | -0.458 | -0.351 | -1.4 (inactive)
21 | COC(=O)[C@@H]1CC[C@H](C)[C@@H](c2ccc(C)cc2)N1C(=O)c1ccc(C=NOCC[C@@H]2C=C[C@H](OC(C)=O)[C@@H](COC(C)=O)O2)cc1 | 2.68 | 0.895 | -0.125 | 0.316 | 0.47 | 0.614 | -0.512 | 0.605 | 0.175 | 0.963 (inactive)
22 | COc1ccc(O[C@H]2C=C[C@@H](c3ccccc3)O[C@@H]2COC(=O)CCC(C)=NOC(C)CN2CCCc3nc(C)c(C)cc32)cc1 (stereo not given in full) | 0.264 | 1.11 | 0.0304 | 0.381 | 0.653 | 0.584 | 1.89 | 0.901 | -0.028 | 0.503 (inactive)
23 | O=C1[C@H]2[C@H]3[C@H](O)[C@H](O)CC(=NOCc4ccccc4)[C@H]3CC[C@H]2C(=O)N1Cc1ccc2c(c1)OCO2 | -0.169 | 0.186 | -0.175 | 0.632 | 0.214 | 0.533 | -0.626 | 0.397 | 0.492 | 1.23 (inactive)
24 | CCc1cc2c(nc1CC)CCN(CCC(C)=NO[C@H](C)c1cn([C@H](CO)Cc3ccccc3)nn1)C2 | 1.08 | 0.282 | 0.119 | 0.408 | 0.672 | 0.884 | 0.085 | 0.531 | 0.55 | -0.378 (inactive)
